# From publication PMC5540273 (PLoS ONE, 2017)
# Values joined by “and” are separate entries in the source; they are usually repeats but may differ in a detail not shown here. Equal values may be shown once. Read-outs that look alike come from different tables or passages of the source.
# Assays:
# CAMK2D = conditions: concentration: 1 μM, replicates: in singlicate; n = 1
# CAMK2G = conditions: concentration: 1 μM, replicates: in singlicate, n = 1
# CAMK4 = conditions: concentration: 1 μM, replicates: in singlicate; n = 1
# CAMKK1 = conditions: concentration: 1 μM, replicates: in singlicate; n = 1
# CAMKK2 = conditions: concentration: 1 μM, replicates: in singlicate; n = 1
# CASK = conditions: concentration: 1 μM, replicates: in singlicate; n = 1
# CDC2L1 = tested on: T1, CDC2L1; conditions: concentration: 1 μM, replicates: in singlicate; n = 1
# T1 construct: gene CDK11B
# CDC2L2 = conditions: concentration: 1 μM, replicates: in singlicate, n = 1
# CDC2L5 = tested on: T2, CDC2L5; conditions: concentration: 1 μM, replicates: in singlicate, n = 1
# T2 construct: gene CDK13
# CDK11 = tested on: T3, CDK11; conditions: concentration: 1 μM, replicates: in singlicate, n = 1
# T3 construct: gene CDK19
# CDK2 = conditions: concentration: 1 μM, replicates: in singlicate; n = 1
# CDK3 = conditions: concentration: 1 μM, replicates: in singlicate, n = 1
# CDK4-cyclinD1 = conditions: concentration: 1 μM, replicates: in singlicate; n = 1
# CDK4-cyclinD3 = conditions: concentration: 1 μM, replicates: in singlicate; n = 1
# CDK4 = conditions: concentration: 1 μM, replicates: in singlicate, n = 1
# CDK5 = conditions: concentration: 1 μM, replicates: in singlicate; n = 1
# CDK7 = conditions: concentration: 1 μM, replicates: in singlicate, n = 1
# CDK8 = conditions: concentration: 1 μM, replicates: in singlicate, n = 1
# CDK9 = conditions: concentration: 1 μM, replicates: in singlicate; n = 1
# CDKL1 = conditions: concentration: 1 μM, replicates: in singlicate, n = 1
# 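Further: KINOMEscan kinase panel screen.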
structure (smiles),measurement,setting,value
Cc1cc(N2CCC(NS(=O)(=O)c3ccc(F)cc3)CC2)nc(Nc2cccc(C#N)c2)n1.O=C(O)C(F)(F)F [GSK1653537],%Inh,CAMK2D,3%
same,%Inh,CAMK2G,1%
same,%Inh,CAMK4,0%
same,%Inh,CAMKK1,5%
same,%Inh,CAMKK2,0%
same,%Inh,CASK,0%
same,%Inh,CDC2L1,0%
same,%Inh,CDC2L2,0%
same,%Inh,CDC2L5,0%
same,%Inh,CDK11,0%
same,%Inh,CDK2,4%
same,%Inh,CDK3,0%
same,%Inh,CDK4-cyclinD1,0%
same,%Inh,CDK4-cyclinD3,0%
same,%Inh,CDK4,5%
same,%Inh,CDK5,0%
same,%Inh,CDK7,0%
same,%Inh,CDK8,10%
same,%Inh,CDK9,0%
same,%Inh,CDKL1,0%
CCc1nc(-c2cccc(N(C)S(=O)(=O)c3ccccc3)c2)c(-c2ccnc(Nc3ccc(N4CCN(C(C)=O)CC4)nc3)n2)s1 [GSK1645895],%Inh,CAMK2D,24%
same,%Inh,CAMK2G,37%
same,%Inh,CAMK4,0%
same,%Inh,CAMKK1,30%
same,%Inh,CAMKK2,32%
same,%Inh,CASK,5%
same,%Inh,CDC2L1,11%
same,%Inh,CDC2L2,16%
same,%Inh,CDC2L5,0%
same,%Inh,CDK11,6%
same,%Inh,CDK2,0%
same,%Inh,CDK3,0%
same,%Inh,CDK4-cyclinD1,0%
same,%Inh,CDK4-cyclinD3,3%
same,%Inh,CDK4,0%
same,%Inh,CDK5,0%
same,%Inh,CDK7,0%
same,%Inh,CDK8,0%
same,%Inh,CDK9,15%
same,%Inh,CDKL1,1%
Cn1ccc2ncnc(Oc3ccc(NC(=O)Nc4cccnc4)c(Cl)c3)c21,%Inh,CAMK2D,19%
same,%Inh,CAMK2G,19%
same,%Inh,CAMK4,0%
same,%Inh,CAMKK1,20%
same,%Inh,CAMKK2,11%
same,%Inh,CASK,0%
same,%Inh,CDC2L1,9%
same,%Inh,CDC2L2,0%
same,%Inh,CDC2L5,10%
same,%Inh,CDK11,0%
same,%Inh,CDK2,0%
same,%Inh,CDK3,0%
same,%Inh,CDK4-cyclinD1,0%
same,%Inh,CDK4-cyclinD3,0%
same,%Inh,CDK4,0%
same,%Inh,CDK5,4%
same,%Inh,CDK7,7%
same,%Inh,CDK8,0%
same,%Inh,CDK9,2%
same,%Inh,CDKL1,8%
CC(C)(C)OC(=O)NC1CCCN(c2cc(-c3ccc4c(N)n[nH]c4c3)nc(N)n2)C1 (stereo not shown) [GSK2286096],%Inh,CAMK2D,16%
same,%Inh,CAMK2G,18%
same,%Inh,CAMK4,0%
same,%Inh,CAMKK1,0%
same,%Inh,CAMKK2,32%
same,%Inh,CASK,2%
same,%Inh,CDC2L1,8%
same,%Inh,CDC2L2,0%
same,%Inh,CDC2L5,0%
same,%Inh,CDK11,38%
same,%Inh,CDK2,0%
same,%Inh,CDK3,0%
same,%Inh,CDK4-cyclinD1,0%
same,%Inh,CDK4-cyclinD3,0%
same,%Inh,CDK4,0%
same,%Inh,CDK5,0%
same,%Inh,CDK7,0%
same,%Inh,CDK8,0%
same,%Inh,CDK9,2%
same,%Inh,CDKL1,0%
COC(=O)c1c(-c2ccccc2)c2cc(Cl)ccc2c(=O)n1Cc1ccc(S(C)(=O)=O)cc1,%Inh,CAMK2D,5%
same,%Inh,CAMK2G,9%
same,%Inh,CAMK4,0%
same,%Inh,CAMKK1,0%
same,%Inh,CAMKK2,14%
same,%Inh,CASK,0%
same,%Inh,CDC2L1,10%
same,%Inh,CDC2L2,10%
same,%Inh,CDC2L5,29%
same,%Inh,CDK11,0%
same,%Inh,CDK2,0%
same,%Inh,CDK3,0%
same,%Inh,CDK4-cyclinD1,0%
same,%Inh,CDK4-cyclinD3,4%
same,%Inh,CDK4,0%
same,%Inh,CDK5,7%
same,%Inh,CDK7,10%
same,%Inh,CDK8,0%
same,%Inh,CDK9,7%
same,%Inh,CDKL1,9%
COc1cc2c(Nc3cccc(NC(=O)c4ccccc4)c3)ncnc2cc1OCCCN1CCOCC1 [GSK223810],%Inh,CAMK2D,0%
same,%Inh,CAMK2G,15%
same,%Inh,CAMK4,0%
same,%Inh,CAMKK1,1%
same,%Inh,CAMKK2,0%
same,%Inh,CASK,6%
same,%Inh,CDC2L1,0%
same,%Inh,CDC2L2,11%
same,%Inh,CDC2L5,0%
same,%Inh,CDK11,3%
same,%Inh,CDK2,0%
same,%Inh,CDK3,5%
same,%Inh,CDK4-cyclinD1,0%
same,%Inh,CDK4-cyclinD3,0%
same,%Inh,CDK4,0%
same,%Inh,CDK5,0%
same,%Inh,CDK7,0%
same,%Inh,CDK8,14%
same,%Inh,CDK9,0%
same,%Inh,CDKL1,0%
CN1c2ccc(-c3ccc(C(=O)NCCO)cc3)cc2-c2[nH]ncc2S1(=O)=O,%Inh,CAMK2D,24%
same,%Inh,CAMK2G,21%
same,%Inh,CAMK4,0%
same,%Inh,CAMKK1,22%
same,%Inh,CAMKK2,37%
same,%Inh,CASK,48%
same,%Inh,CDC2L1,0%
same,%Inh,CDC2L2,0%
same,%Inh,CDC2L5,2%
same,%Inh,CDK11,11%
same,%Inh,CDK2,2%
same,%Inh,CDK3,0%
same,%Inh,CDK4-cyclinD1,20%
same,%Inh,CDK4-cyclinD3,12%
same,%Inh,CDK4,0%
same,%Inh,CDK5,0%
same,%Inh,CDK7,32%
same,%Inh,CDK8,0%
same,%Inh,CDK9,0%
same,%Inh,CDKL1,22%
COC(=O)c1cccc(NC(=O)NCCNc2ccnc(Nc3ccc(F)cc3)n2)c1 [GSK1379883],%Inh,CAMK2D,0%
same,%Inh,CAMK2G,17%
same,%Inh,CAMK4,0%
same,%Inh,CAMKK1,11%
same,%Inh,CAMKK2,6%
same,%Inh,CASK,0%
same,%Inh,CDC2L1,0%
same,%Inh,CDC2L2,20%
same,%Inh,CDC2L5,0%
same,%Inh,CDK11,16%
same,%Inh,CDK2,0%
same,%Inh,CDK3,2%
same,%Inh,CDK4-cyclinD1,0%
same,%Inh,CDK4-cyclinD3,0%
same,%Inh,CDK4,34%
same,%Inh,CDK5,0%
same,%Inh,CDK7,0%
same,%Inh,CDK8,8%
same,%Inh,CDK9,0%
same,%Inh,CDKL1,3%
Cl.Cn1ccc(-c2cccc(Nc3ccnc4cc(-c5nccs5)ccc34)c2)n1 [GW525701],%Inh,CAMK2D,26%
same,%Inh,CAMK2G,21%
same,%Inh,CAMK4,0%
same,%Inh,CAMKK1,25%
same,%Inh,CAMKK2,20%
same,%Inh,CASK,2%
same,%Inh,CDC2L1,0%
same,%Inh,CDC2L2,0%
same,%Inh,CDC2L5,0%
same,%Inh,CDK11,3%
same,%Inh,CDK2,0%
same,%Inh,CDK3,6%
same,%Inh,CDK4-cyclinD1,47%
same,%Inh,CDK4-cyclinD3,0%
same,%Inh,CDK4,36%
same,%Inh,CDK5,0%
same,%Inh,CDK7,0%
same,%Inh,CDK8,7%
same,%Inh,CDK9,0%
same,%Inh,CDKL1,0%
Cl.c1ccc(Cn2ncc3cc(Nc4ncnc5ccccc45)ccc32)cc1 [GW273749],%Inh,CAMK2D,31%
same,%Inh,CAMK2G,25%
same,%Inh,CAMK4,0%
same,%Inh,CAMKK1,3%
same,%Inh,CAMKK2,32%
same,%Inh,CASK,5%
same,%Inh,CDC2L1,0%
same,%Inh,CDC2L2,19%
same,%Inh,CDC2L5,0%
same,%Inh,CDK11,4%
same,%Inh,CDK2,7%
same,%Inh,CDK3,0%
same,%Inh,CDK4-cyclinD1,0%
same,%Inh,CDK4-cyclinD3,11%
same,%Inh,CDK4,15%
same,%Inh,CDK5,0%
same,%Inh,CDK7,1%
same,%Inh,CDK8,0%
same,%Inh,CDK9,0%
same,%Inh,CDKL1,0%
COc1ccc(-c2nc3n(c2-c2ccncc2)CCC3)cc1 [SKF-104493],%Inh,CAMK2D,0%
same,%Inh,CAMK2G; 1 µM,0% and 2%
same,%Inh,CAMK4,0%
same,%Inh,CAMKK1,0%
same,%Inh,CAMKK2,0%
same,%Inh,CASK,0%
same,%Inh,CDC2L1,0%
same,%Inh,CDC2L2; 1 µM,6% and 13%
same,%Inh,CDC2L5; 1 µM,18% and 0%
same,%Inh,CDK11; 1 µM,5% and 7%
same,%Inh,CDK2,0%
same,%Inh,CDK3; 1 µM,0% and 4%
same,%Inh,CDK4-cyclinD1,0%
same,%Inh,CDK4-cyclinD3,0%
same,%Inh,CDK4; 1 µM,44% and 0%
same,%Inh,CDK5,0%
same,%Inh,CDK7; 1 µM,15% and 6%
same,%Inh,CDK8; 1 µM,5% and 9%
same,%Inh,CDK9,0%
same,%Inh,CDKL1; 1 µM,11% and 6%
